Source: PubChem BioAssay (Tox21)
Values without a mark were called inactive. Inconclusive results are not listed. A call without a number means that no potency is given here. Active and inactive are the calls of the source. The call rests on the fitted dose curve; in most records, active means well fitted curve in the direction sought with a large enough effect in the repeat runs; inconclusive means weak or mixed curves; inactive means no such curve, though single readings can be large; an effect the other way counts as inactive or inconclusive.

test: qHTS RealTime-Glo MT Cell Viability Assay in HepG2 cells - 24 hour (AID 1224867); details: RealTime-Glo luminescence; series mostly up to 76.8 µM
In short: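 HepG2 cells were seeded at 600 cells/well together with NanoLuc luciferase and a cell-permeant prosubstrate, preincubated 5 h at 37 C/5% CO2, then pin-dosed with compounds in DMSO. Nonlytic luminescence from viable cells was read at each time point.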
Further: nearly all actives have a fitted effect of over 50% in size.

SMILES	activity change, negative = cytotoxicity	Potency
C[C@@H]1CN(c2c(F)c(N)c3c(=O)c(C(=O)O)cn(C4CC4)c3c2F)C[C@H](C)N1	2.81% [at 15.8 µM]	–
COc1nc(C)nc(NC(=O)NS(=O)(=O)c2ccccc2OCCCl)n1	–	inactive
Cc1ccsc1C(=CCCN1CCC[C@@H](C(=O)O)C1)c1sccc1C	–	inactive
C=CCCC=C	–	inactive
CN1C(=O)CC(c2ccccc2)C1=O (stereo unspecified)	–	inactive
O=C(O)c1cccc(Cl)c1Cl	–	inactive
OCC(CBr)(CBr)CBr	–	inactive
CCC(=O)c1ccc2c(c1)N(CCCN(C)C)c1ccccc1S2	–	inactive
CC(C)(C)c1ccc(OC(=O)c2ccccc2O)cc1	–	inactive
CN(C)C(=O)NC1(c2ccccc2)CCN(CCC[C@]2(c3ccc(Cl)c(Cl)c3)CCCN(C(=O)c3ccccc3)C2)CC1	-9.68% [at 15.8 µM]	–
Oc1ccccc1F	–	inactive
CC(C)(C)C1CCCCC1=O (stereo unspecified)	–	inactive
C/C(=N\O)[C@@H](C)NCC(C)(C)CN[C@H](C)/C(C)=N/O	–	inactive
Cc1ncc(CO)c(CN)c1O	–	inactive
Cc1nc(N)nc(N)c1-c1ccc(Cl)c(Cl)c1	–	inactive
CCOc1ccc(OCC)c(Cl)c1	–	inactive
CC1(O)CSC(C)(O)CS1 (stereo unspecified)	–	inactive
CCN(CC)CCOc1ccc(Cc2ccccc2)cc1	–	inactive
CN1CCN(N)CC1	–	inactive
O=S(=O)(O)C(F)(F)F	–	inactive

SMILES	activity change, negative = cytotoxicity	Potency
COC(=O)C(C)O (stereo unspecified)	–	inactive
CCOc1ccc(NS(=O)(=O)c2ccc(N)cc2)nn1	–	inactive
Cc1ccc(C(C)C)cc1O	–	inactive
CCCCCCn1c(=O)c2c(ncn2C)n(C)c1=O	–	inactive
CCC(=O)Nc1ccc(O)cc1	–	inactive
CC(CNC1CCCCC1)OC(=O)c1ccccc1 (stereo unspecified)	–	inactive
CN1CCN(c2c(F)cc3c(=O)c(C(=O)O)cn(CCF)c3c2F)CC1	–	inactive
O=CCCc1ccccc1	–	inactive
CCCc1c2oc(C(=O)O)cc(=O)c2cc2c(=O)cc(C(=O)O)n(CC)c12	–	inactive
C=CCCCCCCCCO	–	inactive
CCCCCCCCCC#N	–	inactive
Clc1cccc(-c2cc(Cl)cc(Cl)c2)c1	–	inactive
CCCCNc1cc(C(=O)O)cc(S(N)(=O)=O)c1Oc1ccccc1	–	inactive
O=Cc1ccc(O)c(O)c1O	–	inactive
CC/C=C\CCOC(=O)C(C)C	–	inactive
FC(F)(F)C(Cl)(Cl)Cl	–	inactive
NC(=O)Cc1cccc(C(=O)c2ccccc2)c1N	–	inactive
O=C1CCCCC1C1CCCCC1 (stereo unspecified)	–	inactive
CN1CCN(C2=Nc3cc(F)ccc3Cc3ccccc32)CC1	–	inactive

test: qHTS RealTime-Glo MT Cell Viability Assay in HEK293 cells - 32 hour (AID 1224868); details: RealTime-Glo luminescence; series mostly up to 76.8 µM; further: potency means the concentration at half of the fitted maximal effect; on activity change, negative = cytotoxic: top concentration of the series differs between compounds
In short: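 HEK293 cells were seeded at 600 cells/well together with NanoLuc luciferase and cell-permeant prosubstrate, preincubated 5 h at 37 C/5% CO2, then given compound in DMSO by pintool. Luminescence from viable-cell prosubstrate reduction was read repeatedly over 40 h.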

SMILES	activity change, negative = cytotoxic	Potency
C[C@@H]1CN(c2c(F)c(N)c3c(=O)c(C(=O)O)cn(C4CC4)c3c2F)C[C@H](C)N1	-1.37% [at 15.8 µM]	–
COc1nc(C)nc(NC(=O)NS(=O)(=O)c2ccccc2OCCCl)n1	–	inactive
Cc1ccsc1C(=CCCN1CCC[C@@H](C(=O)O)C1)c1sccc1C	–	inactive
C=CCCC=C	–	inactive
CN1C(=O)CC(c2ccccc2)C1=O (stereo unspecified)	–	inactive
O=C(O)c1cccc(Cl)c1Cl	–	inactive
CCC(=O)c1ccc2c(c1)N(CCCN(C)C)c1ccccc1S2	–	16.9 µM (active)
CC(C)(C)c1ccc(OC(=O)c2ccccc2O)cc1	–	inactive
Oc1ccccc1F	–	inactive
CC(C)(C)C1CCCCC1=O (stereo unspecified)	–	inactive
C/C(=N\O)[C@@H](C)NCC(C)(C)CN[C@H](C)/C(C)=N/O	–	inactive
Cc1ncc(CO)c(CN)c1O	–	inactive
CCOc1ccc(OCC)c(Cl)c1	–	inactive
CC1(O)CSC(C)(O)CS1 (stereo unspecified)	–	inactive
CN1CCN(N)CC1	–	inactive
O=S(=O)(O)C(F)(F)F	–	inactive
COC(=O)C(C)O (stereo unspecified)	–	inactive

SMILES	activity change, negative = cytotoxic	Potency
Cc1ccc(C(C)C)cc1O	–	inactive
CCCCCCn1c(=O)c2c(ncn2C)n(C)c1=O	–	inactive
CCC(=O)Nc1ccc(O)cc1	–	inactive
CC(CNC1CCCCC1)OC(=O)c1ccccc1 (stereo unspecified)	–	inactive
CN1CCN(c2c(F)cc3c(=O)c(C(=O)O)cn(CCF)c3c2F)CC1	–	inactive
O=CCCc1ccccc1	–	inactive
CCCc1c2oc(C(=O)O)cc(=O)c2cc2c(=O)cc(C(=O)O)n(CC)c12	–	inactive
C=CCCCCCCCCO	–	inactive
CCCCCCCCCC#N	–	inactive
Clc1cccc(-c2cc(Cl)cc(Cl)c2)c1	–	inactive
CCCCNc1cc(C(=O)O)cc(S(N)(=O)=O)c1Oc1ccccc1	–	inactive
O=Cc1ccc(O)c(O)c1O	–	inactive
CC/C=C\CCOC(=O)C(C)C	–	inactive
FC(F)(F)C(Cl)(Cl)Cl	–	inactive
NC(=O)Cc1cccc(C(=O)c2ccccc2)c1N	–	inactive
O=C1CCCCC1C1CCCCC1 (stereo unspecified)	–	inactive

test: A CellTox Green Cytotoxicity Assay to monitor cytotoxicity in HEK293 cells - 0 hour (AID 1224869); details: CellTox Green fluorescence; series mostly up to 76.8 µM
In short: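 Dead-cell fluorescence measured kinetically: asymmetric cyanine dye, HEK293, 600 cells/well, 5 h settle, 23 nL cpd/DMSO, 37 C, reads 0–40 h every 8 h.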

SMILES	cytotoxicity	Potency
C[C@@H]1CN(c2c(F)c(N)c3c(=O)c(C(=O)O)cn(C4CC4)c3c2F)C[C@H](C)N1	8.42% [at 15.8 µM]	–
COc1nc(C)nc(NC(=O)NS(=O)(=O)c2ccccc2OCCCl)n1	–	inactive
Cc1ccsc1C(=CCCN1CCC[C@@H](C(=O)O)C1)c1sccc1C	–	inactive
C=CCCC=C	–	inactive
CN1C(=O)CC(c2ccccc2)C1=O (stereo unspecified)	–	inactive
O=C(O)c1cccc(Cl)c1Cl	–	inactive
OCC(CBr)(CBr)CBr	–	inactive
CCC(=O)c1ccc2c(c1)N(CCCN(C)C)c1ccccc1S2	–	inactive
CC(C)(C)c1ccc(OC(=O)c2ccccc2O)cc1	–	inactive
CN(C)C(=O)NC1(c2ccccc2)CCN(CCC[C@]2(c3ccc(Cl)c(Cl)c3)CCCN(C(=O)c3ccccc3)C2)CC1	-1.6% [at 15.8 µM]	–
Oc1ccccc1F	–	inactive
CC(C)(C)C1CCCCC1=O (stereo unspecified)	–	inactive
C/C(=N\O)[C@@H](C)NCC(C)(C)CN[C@H](C)/C(C)=N/O	–	inactive
Cc1ncc(CO)c(CN)c1O	–	inactive
Cc1nc(N)nc(N)c1-c1ccc(Cl)c(Cl)c1	–	inactive
CCOc1ccc(OCC)c(Cl)c1	–	inactive
CC1(O)CSC(C)(O)CS1 (stereo unspecified)	–	inactive
CCN(CC)CCOc1ccc(Cc2ccccc2)cc1	–	inactive
CN1CCN(N)CC1	–	inactive
O=S(=O)(O)C(F)(F)F	–	inactive

SMILES	cytotoxicity	Potency
COC(=O)C(C)O (stereo unspecified)	–	inactive
CCOc1ccc(NS(=O)(=O)c2ccc(N)cc2)nn1	–	inactive
Cc1ccc(C(C)C)cc1O	–	inactive
CCCCCCn1c(=O)c2c(ncn2C)n(C)c1=O	–	inactive
CCC(=O)Nc1ccc(O)cc1	–	inactive
CC(CNC1CCCCC1)OC(=O)c1ccccc1 (stereo unspecified)	–	inactive
CN1CCN(c2c(F)cc3c(=O)c(C(=O)O)cn(CCF)c3c2F)CC1	–	inactive
O=CCCc1ccccc1	–	inactive
CCCc1c2oc(C(=O)O)cc(=O)c2cc2c(=O)cc(C(=O)O)n(CC)c12	–	inactive
C=CCCCCCCCCO	–	inactive
CCCCCCCCCC#N	–	inactive
Clc1cccc(-c2cc(Cl)cc(Cl)c2)c1	–	inactive
CCCCNc1cc(C(=O)O)cc(S(N)(=O)=O)c1Oc1ccccc1	–	inactive
O=Cc1ccc(O)c(O)c1O	–	inactive
CC/C=C\CCOC(=O)C(C)C	–	inactive
FC(F)(F)C(Cl)(Cl)Cl	–	inactive
NC(=O)Cc1cccc(C(=O)c2ccccc2)c1N	–	inactive
O=C1CCCCC1C1CCCCC1 (stereo unspecified)	–	inactive
CN1CCN(C2=Nc3cc(F)ccc3Cc3ccccc32)CC1	–	inactive
